Measured values as given in PubChem BioAssay (NCATS).
Inconclusive results are not listed. Calls of active or inactive are those of the source. Calls come from the whole dose curve; as a rule, active = well fitted curve in the direction sought with a large enough effect; inconclusive = small, poorly fitted or top-dose-only effect, or another doubt; inactive = no such curve, though single readings can be large; an effect the other way counts as inactive or inconclusive.

Experiments:
[1] = Quantitative High-Throughput drug screen in 47 multiple myeloma cell lines against the NCATS MIPE library collection: KMM1_JCRB cell viability assay (AID 1918960); note: nearly all actives have a fitted effect of over 30% in size
Outline: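 Each line was plated at 500 cells/well and treated 48 h with library drugs. Viability came from CellTiter-Glo luminescence relative to DMSO and cell-free medium controls.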

[2] = Quantitative High-Throughput drug screen in 47 multiple myeloma cell lines against the NCATS MIPE library collection: Karpas417_ECACC cell viability assay (AID 1918961); details: Karpas417 myeloma viability, CellTiter-Glo ATP luminescence, 48 h; viability (% of DMSO): at 45.8 µM (top of the series)
Outline: (§1)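 Luminescent ATP measurement with CellTiter-Glo gives viability, scaled between DMSO-only wells (100%) and media-only wells (0%). Cells, 500 per well, faced library compounds for 48 hours at 37C.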

[3] = Quantitative High-Throughput drug screen in 47 multiple myeloma cell lines against the NCATS MIPE library collection: KHM11_PLB cell viability assay (AID 1918962); note: nearly all actives have a fitted effect of over 35% in size
Outline: (§2)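 qHTS of the MIPE 4.0 collection: 500 myeloma cells/well, 48 h drug exposure at 37C in 5% CO2, then CellTiter-Glo for 5 min at room temperature before luminescence reading.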

[4] = Quantitative High-Throughput drug screen in 47 multiple myeloma cell lines against the NCATS MIPE library collection: JIM3_ECACC cell viability assay (AID 1918963; note: nearly all actives have a fitted effect of over 35% in size)
Outline: as §2

[5] = Quantitative High-Throughput drug screen in 47 multiple myeloma cell lines against the NCATS MIPE library collection: JIM1_ECACC cell viability assay (AID 1918964)
Outline: (§3)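 Steps: seed 500 cells per well; pin-transfer MIPE 4.0 library; incubate 48 h at 37C, 5% CO2, humidified; add CellTiter-Glo, 5 min room temperature; read luminescence.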

[6] = Quantitative High-Throughput drug screen in 47 multiple myeloma cell lines against the NCATS MIPE library collection: INA6_PLB cell viability assay (AID 1918965; note: nearly all actives have a fitted effect of over 55% in size)
Outline: as §1

[7] = Quantitative High-Throughput drug screen in 47 multiple myeloma cell lines against the NCATS MIPE library collection: JJN3_DSMZ cell viability assay (AID 1918966; note: nearly all actives have a fitted effect of over 50% in size)
Outline: as §3

[8] = Quantitative High-Throughput drug screen in 47 multiple myeloma cell lines against the NCATS MIPE library collection: H1112_PLB cell viability assay (AID 1918967; note: nearly all actives have a fitted effect of over 30% in size)
Outline: as §3

[9] = Quantitative High-Throughput drug screen in 47 multiple myeloma cell lines against the NCATS MIPE library collection: Karpas25_ECACC cell viability assay (AID 1918968; note: nearly all actives have a fitted effect of over 35% in size)
Outline: as §3

[10] = Quantitative High-Throughput drug screen in 47 multiple myeloma cell lines against the NCATS MIPE library collection: KMS12BM_JCRB cell viability assay (AID 1918971); note: nearly all actives have a fitted effect of over 35% in size
Outline: (§4)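 CellTiter-Glo luminescence (ATP) after 48 h compound exposure, 37C/5% CO2; 500 cells/well; MIPE 4.0 approved/investigational drugs pinned in; DMSO = 100%, media only = 0% viability.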

[11] = Quantitative High-Throughput drug screen in 47 multiple myeloma cell lines against the NCATS MIPE library collection: KMS12PE_JCRB cell viability assay (AID 1918972); note: nearly all actives have a fitted effect of over 30% in size
Outline: as §1

[12] = Quantitative High-Throughput drug screen in 47 multiple myeloma cell lines against the NCATS MIPE library collection: KMS20_JCRB cell viability assay (AID 1918973); note: nearly all actives have a fitted effect of over 45% in size
Outline: as §3

[13] = Quantitative High-Throughput drug screen in 47 multiple myeloma cell lines against the NCATS MIPE library collection: KMS26_JCRB cell viability assay (AID 1918975); note: nearly all actives have a fitted effect of over 45% in size
Outline: as §4

[14] = Quantitative High-Throughput drug screen in 47 multiple myeloma cell lines against the NCATS MIPE library collection: MMM1_PLB cell viability assay (AID 1918976); note: nearly all actives have a fitted effect of over 35% in size
Outline: (§5)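 qHTS format: cells plated (500/well), pin-dosed with MIPE 4.0 compounds, kept 48 h at 37 °C. Readout was CellTiter-Glo luminescence, median RLU.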

[15] = Quantitative High-Throughput drug screen in 47 multiple myeloma cell lines against the NCATS MIPE library collection: MOLP8_DSMZ cell viability assay (AID 1918977); note: nearly all actives have a fitted effect of over 45% in size
Outline: as §5

[16] = Quantitative High-Throughput drug screen in 47 multiple myeloma cell lines against the NCATS MIPE library collection: NCIH929_DSMZ cell viability assay (AID 1918978); note: nearly all actives have a fitted effect of over 35% in size
Outline: as §5

[17] = Quantitative High-Throughput drug screen in 47 multiple myeloma cell lines against the NCATS MIPE library collection: OCIMY1_PLB cell viability assay (AID 1918979); note: nearly all actives have a fitted effect of over 35% in size
Outline: as §5

[18] = Quantitative High-Throughput drug screen in 47 multiple myeloma cell lines against the NCATS MIPE library collection: MM1S_ATCC cell viability assay (AID 1918980); note: nearly all actives have a fitted effect of over 45% in size
Outline: as §5

[19] = Quantitative High-Throughput drug screen in 47 multiple myeloma cell lines against the NCATS MIPE library collection: KMS27_JCRB cell viability assay (AID 1918970); note: nearly all actives have a fitted effect of over 30% in size
Outline: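 Myeloma cells (500 per well) were exposed to MIPE 4.0 compounds for 48 h at 37 °C, 5% CO2; viability was read as ATP luminescence with CellTiter-Glo, normalized to DMSO-only (100%) and media-only (0%) wells.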

[20] = Quantitative High-Throughput drug screen in 47 multiple myeloma cell lines against the NCATS MIPE library collection: KMS21BM_JCRB cell viability assay (AID 1918974); details: ATP luminescence, 48 h; viability: at 45.8 µM (top of the series) unless noted
Outline: as §3

Measured: Potency
Potency is the fitted concentration of half-maximal effect.

Cn1c2ccccc2c2c3c(c4c5ccccc5n(CCC#N)c4c21)CNC3=O
active: [1] 935 nM | [2] 148 nM | [3] 833 nM | [4] 6620 nM | [5] 526 nM | [6] 83.3 nM | [7] 3320 nM | [8] 2090 nM | [9] 1870 nM | [10] 16600 nM | [11] 2350 nM | [12] 1480 nM | [13] 14800 nM | [14] 10500 nM | [15] 10500 nM | [16] 1870 nM | [17] 14800 nM | [18] 2090 nM

CNC(=O)c1ccc(N2C(=S)N(c3cnc(C#N)c(C(F)(F)F)c3)C(=O)C23CCC3)cc1F
active: [1] 2090 nM | [2] 1050 nM | [3] 2090 nM | [4] 2960 nM | [5] 1870 nM | [6] 2090 nM | [7] 3320 nM | [8] 833 nM | [9] 743 nM | [19] 4690 nM | [10] 13200 nM | [11] 2960 nM | [12] 2350 nM | [16] 332 nM | [18] 132 nM

CCN(CC)CCNC(=O)c1ccc2nc(-c3ccccc3)c(-c3ccc(CN4CCC(n5c(=O)[nH]c6ccccc65)CC4)cc3)nc2c1
active: [1] 1660 nM | [2] 1050 nM | [3] 332 nM | [4] 935 nM | [5] 833 nM | [6] 296 nM | [7] 20900 nM | [8] 833 nM | [9] 332 nM | [19] 418 nM | [10] 16600 nM | [11] 833 nM | [12] 296 nM | [20] 1180 nM | [13] 14800 nM | [14] 26400 nM | [15] 16600 nM | [16] 743 nM | [17] 20900 nM

CN(c1ncccc1CNc1nc(Nc2ccc3c(c2)CC(=O)N3)ncc1C(F)(F)F)S(C)(=O)=O
active: [1] 3320 nM | [2] 1870 nM | [3] 2960 nM | [4] 5900 nM | [5] 3320 nM | [6] 2640 nM | [7] 2640 nM | [9] 3320 nM | [19] 2640 nM | [10] 9350 nM | [11] 8330 nM | [12] 3320 nM | [14] 7430 nM | [16] 2960 nM | [17] 13200 nM | [18] 6620 nM

COc1cc2c(Oc3ccc(NC(=O)C4(C(=O)Nc5ccc(F)cc5)CC4)cc3F)ccnc2cc1OCCCN1CCOCC1
active: [1] 2960 nM | [2] 2350 nM | [3] 7430 nM | [4] 11800 nM | [5] 1660 nM | [6] 7430 nM | [7] 16600 nM | [9] 935 nM | [19] 9350 nM | [11] 3720 nM | [12] 1870 nM | [13] 16600 nM | [14] 18700 nM | [16] 2960 nM | [17] 14800 nM | [18] 16600 nM

COc1cc2ncn(-c3cc(OCc4ccccc4C(F)(F)F)c(C(N)=O)s3)c2cc1OC
active: [1] 469 nM | [2] 13200 nM | [3] 18700 nM | [4] 469 nM | [5] 296 nM | [6] 1180 nM | [7] 16600 nM | [9] 13200 nM | [19] 132 nM | [10] 833 nM | [20] 1320 nM | [13] 18700 nM | [16] 7430 nM | [18] 3320 nM

COc1ccc(OC)c(-c2nnc3ccc(-c4ccc(OC)c(O[C@@H]5CCOC5)c4)nn23)c1
active: [1] 8330 nM | [2] 10500 nM | [3] 7430 nM | [4] 8330 nM | [5] 8330 nM | [6] 5900 nM | [7] 16600 nM | [8] 13200 nM | [9] 6620 nM | [19] 8330 nM | [10] 10500 nM | [11] 7430 nM | [12] 5260 nM | [20] 7430 nM | [13] 20900 nM | [14] 11800 nM | [15] 9350 nM | [16] 9350 nM | [17] 20900 nM | [18] 7430 nM

CC1(C)OC2=C(C(=O)c3ccccc3C2=O)[C@H](NCc2ccccc2)[C@H]1O
active: [1] 2350 nM | [2] 1870 nM | [3] 2640 nM | [4] 2090 nM | [5] 2640 nM | [6] 2090 nM | [7] 3720 nM | [8] 2350 nM | [9] 590 nM | [19] 1180 nM | [10] 8330 nM | [11] 1480 nM | [20] 1050 nM | [13] 5260 nM | [14] 2090 nM | [15] 2960 nM | [16] 2350 nM | [17] 4180 nM

CN1CC[C@@H](c2c(O)cc(O)c3c(=O)cc(-c4ccccc4Cl)oc23)[C@@H](O)C1
active: [1] 59 nM | [2] 18.7 nM | [3] 23.5 nM | [4] 83.3 nM | [5] 23.5 nM | [6] 41.8 nM | [7] 74.3 nM | [8] 132 nM | [9] 83.3 nM | [19] 93.5 nM | [10] 132 nM | [11] 132 nM | [12] 83.3 nM | [20] 29.6 nM | [13] 105 nM | [14] 187 nM | [15] 52.6 nM | [16] 74.3 nM | [17] 187 nM | [18] 93.5 nM
